Reference: PubChem BioAssay AID493185 (National Center for Advancing Translational Sciences (NCATS), 2011)
Active and inactive are the calls of the source. Where a call stands in place of a potency, no number is given. Calls follow the shape of the dose curve; as a rule, active = well fitted activation curve with a large enough effect; inconclusive = small, poorly fitted or top-dose-only effect; inactive = no such curve, though single readings can be large or run the other way.

Assay: Counterscreen for Identifying a Potential Treatment of Ataxia-Telangiectasia: Hit Validation
Conditions: cell-free AlphaLISA/AlphaScreen artifact counterscreen, PBS only, no cells; series mostly up to 76.9 µM
Summary of the method: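 Without cells, compounds at up to 76.7 uM final were combined with premixed anti-pKAP1/anti-KAP1 AlphaLISA bead reagents, protease inhibitors and lysis buffer; signal read after 6 hr at 25C to flag assay-platform artifacts.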
Potency is read from the fitted curve at half-maximal effect.

Row | SMILES | Potency
1 | Cc1ccc(NC(=O)CSc2nnc([C@H](C)NC(=O)OC(C)(C)C)o2)c(C)c1 | inactive
2 | CC(C)(C)C1CCC2(CC1)SCC(=O)N2c1ccccc1 (centres undefined) | inactive
3 | C(=N\Nc1ccccn1)/c1c[nH]c2ccccc12 | inactive
4 | O=C(c1cccc(F)c1)N1CCCC(C(=O)N2CCCCCC2)C1 (centres undefined) | inactive
5 | COc1ccc(Nc2cc3n(c(=O)n2)CCc2cc(OC)c(OC)cc2-3)cc1 | inactive
6 | S=c1[nH]nc(COc2ccccc2)n1/N=C/c1ccccc1Cl | inactive
7 | S=c1[nH]nc(C2CCCCC2)n1/N=C/c1ccc(Br)cc1 | inactive
8 | COc1ccc2nc(NCCCNC(=O)c3cc(OC)c(OC)c(OC)c3)c(C#N)cc2c1 | 29.2 µM (active)
9 | Cc1ccc(C(=O)N/C(=C\c2ccco2)C(=O)NC2CCS(=O)(=O)C2)cc1 (centres undefined) | inactive
10 | Brc1c(C[n+]2ccccc2)nc2ccccn12 | inactive
11 | CC(CCc1ccccc1)NC(=O)COC(=O)c1ccc(F)cc1 (centres undefined) | inactive
12 | COc1cc(/C=N/NC(=O)c2c(C)nc3ccc(Cl)cn23)cc(OC)c1OC | 58.2 µM (active)
13 | COc1cccc(CNC(=O)C(CC(C)C)NC(=O)c2ccccc2C)c1 (centres undefined) | inactive
14 | CCS(=O)(=O)c1ccc(C(=O)Nc2ccccc2)c(Cl)c1Cl | inactive
15 | N#CCN1C(=O)C(=O)N(Cc2cccc(Cl)c2)C1=O | inactive
16 | O=C(O)c1nccnc1C(=O)Nc1ccccc1-c1ccccc1 | inactive
17 | CC(C)(CO)NC(=O)c1ccc2c(c1)C(=O)c1ccccc1-2 | inactive
18 | CCC12CN(C(=O)c3ccc([N+](=O)[O-])cc3)CC(CC)(CN(C(=O)c3ccc([N+](=O)[O-])cc3)C1)C2=O | inactive
19 | C=CS(=O)(=O)c1sc(Cl)c(N2CCOCC2)c1[N+](=O)[O-] | inactive
20 | O=C(CSc1ccccn1)N/N=C/C=C/c1ccccc1 | inactive

Row | SMILES | Potency
21 | O=C(OCCc1cc2ccccc2c(=O)o1)c1cccc(Br)c1 | inactive
22 | C[C@@H]1Cc2c(O)c(O)cc(O)c2C(=O)O1 | inactive
23 | CCOC(=O)C1CCN(C(=O)c2cc3cc(Cl)ccc3[nH]2)CC1 | inactive
24 | CCOC(=O)Cc1csc(NC(=O)CSc2nnc(C(C)C)n2C)n1 | inactive
25 | Cn1cc(/C=N/NC(N)=S)c2ccccc21 | inactive
26 | CC(O)[C@H]1CNC(=O)C(=O)N1CC1(c2ccccc2)CC1 (some centres undefined) | inactive
27 | COc1ccc(CCNC(=O)C2CCN(S(=O)(=O)c3ccc(OC)c(OC)c3)CC2)cc1OC | inactive
28 | CCCc1ccc(S(=O)(=O)Nc2ccc(C)c(NS(C)(=O)=O)c2)cc1 | inactive
29 | CC(C)(CN1CCN(c2ccccc2)CC1)NS(=O)(=O)c1ccccc1 | inactive
30 | Cc1ccnc(NC(=O)c2ccccc2NC(=O)c2ccccc2)c1 | inactive
31 | CN(C)c1ccc2nc3ccc(=[N+](C)C)cc-3sc2c1 | 11.6 µM (active)
32 | O=C(CN1CCN(Cc2ccccc2)CC1)Nc1ccc(Cl)cc1 | inactive
33 | COc1ccc2nc(C)cc(Nc3ccc(C(=O)O)cc3)c2c1 | inactive
34 | CC1CCCC(C)N1C(=O)COC(=O)Cc1ccc(Cl)cc1 (centres undefined) | inactive
35 | C=CCOC(=O)C1=C[C@H](c2coc3ccccc3c2=O)C[C@H](OCc2ccc(CO)cc2)O1 | inactive
36 | CCn1c(=NC(=O)CN2C(=O)CCC2=O)sc2c(OC)ccc(OC)c21 | inactive
37 | CCc1nnc2n1N=C(c1cccc([N+](=O)[O-])c1)CS2 | inactive
38 | CCCCC(=O)NC(c1ccco1)c1c(O)ccc2ccccc12 (centres undefined) | inactive
39 | CCC(C)N1C(=S)SC(C)(C)C1N(O)C(=O)NC1CCCCC1 (centres undefined) | inactive
